Experimental data: the supplement of paper PMC6555819

Experiments:
Test in all cases: PBM binding z-score (relative to random genomic background probes); higher = stronger binding; sequences stand for … in GC…GCGATTGACAGCGTAGAATGAAGG
[1] = test system: FXR:RXRa (NR concentration 270 nM, RXRa partner concentration 90 nM)
Method in brief: (§1)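 Each nuclear receptor dimer, without ligand, was incubated for 1 h on custom Agilent 4×180K protein-binding microarrays. Binding was detected with antibodies against each partner (one per run), and scanned fluorescence was regression-normalized. The binding z-scores are referenced to random human genomic background probes.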

[2] = test system: LXRa:RXRa (NR concentration 270 nM, RXRa partner concentration 90 nM)
Method in brief: as §1

[3] = test system: LXRa homodimer (NR concentration 270 nM)
Method in brief: as §1

[4] = test system: LXRb:RXRa (NR concentration 270 nM, RXRa partner concentration 90 nM)
Method in brief: as §1

[5] = test system: LXRb homodimer (NR concentration 270 nM)
Method in brief: as §1

[6] = test system: PPARa:RXRa (NR concentration 270 nM, RXRa partner concentration 90 nM)
Method in brief: as §1

[7] = test system: PPARg:RXRa (NR concentration 180 nM, RXRa partner concentration 90 nM)
Method in brief: as §1

[8] = test system: PPARg:RXRa 270nM:90nM, anti-RXR (NR concentration 270 nM, RXRa partner concentration 90 nM)
Method in brief: as §1

[9] = test system: PPARg:RXRa 30nM:10nM, anti-RXR (NR concentration 30 nM, RXRa partner concentration 10 nM)
Method in brief: as §1

[10] = test system: PPARg:RXRa 90nM:30nM, anti-RXR (NR concentration 90 nM, RXRa partner concentration 30 nM)
Method in brief: as §1

[11] = test system: PPARg:RXRa DBDmut IVT, anti-RXR (DBD mutation: RXRa K156A/R161A, NR concentration 270 nM, RXRa partner concentration 90 nM)
Method in brief: as §1

[12] = test system: PPARg:RXRa IVT, anti-PPARg (NR concentration 270 nM, RXRa partner concentration 90 nM)
Method in brief: as §1

[13] = test system: PPARg DBDmut:RXRa IVT, anti-PPARg (DBD mutation: PPARg1 K132A/R137A, NR concentration 270 nM, RXRa partner concentration 90 nM)
Method in brief: as §1

[14] = test system: PPARg DBDmut IVT, anti-PPARg (DBD mutation: PPARg1 K132A/R137A, NR concentration 270 nM)
Method in brief: as §1

[15] = test system: PPARg homodimer (NR concentration 180 nM)
Method in brief: as §1

[16] = test system: PXR:RXRa (NR concentration 270 nM, RXRa partner concentration 90 nM)
Method in brief: as §1

[17] = test system: PXR homodimer (NR concentration 270 nM)
Method in brief: as §1

[18] = test system: RARa:RXR (NR concentration 270 nM, RXRa partner concentration 90 nM)
Method in brief: as §1

[19] = test system: RARa homodimer (NR concentration 270 nM)
Method in brief: as §1

[20] = test system: RARb:RXRa (NR concentration 270 nM, RXRa partner concentration 90 nM)
Method in brief: as §1

Sequence	PBM binding z-score [1]	PBM binding z-score [2]	PBM binding z-score [3]	PBM binding z-score [4]	PBM binding z-score [5]	PBM binding z-score [6]	PBM binding z-score [7]	PBM binding z-score [8]	PBM binding z-score [9]	PBM binding z-score [10]	PBM binding z-score [11]	PBM binding z-score [12]	PBM binding z-score [13]	PBM binding z-score [14]	PBM binding z-score [15]	PBM binding z-score [16]	PBM binding z-score [17]	PBM binding z-score [18]	PBM binding z-score [19]	PBM binding z-score [20]
TCATATAGGTAAAGGTGAAAGGCGAACGATATGA	0.813	1.12	-0.0796	1.17	0.0383	3.4	4.29	4.99	4.35	4.93	4.32	4.06	1.46	1.05	1.25	0.986	0.264	1.81	0.996	1.99
GATACAGGGTCAGCTAGAGGACAGAGTATGGAAA	4.89	3.3	-0.154	2.61	-0.241	4.58	3.93	3.23	1.06	2.12	1.12	2.33	0.573	0.147	2.5	3.17	0.27	4.99	0.599	4.34
CCGACTGGGGCATAAGGATACCATAAGCCAGCCC	-0.174	-0.373	-0.612	-0.813	-1.53	-0.0359	1.29	1.46	0.0303	0.707	2.56	1.93	-0.873	-1.29	-0.477	-0.797	-0.877	-0.463	0.0261	0.0537
CGTCCACGGTCATAGGAGGTCAGTGAAGACAGAT	2.58	4.52	2.1	2.15	-0.643	2.16	0.881	0.977	-0.0793	0.32	0.0707	2.02	-0.535	-1.15	1.73	3.88	0.754	2.6	0.207	3.65
CATACTAGGTCAAGGTCAAAGTCGGTTTGTGCCA	6.62	5.81	5.27	4.77	1.99	5.6	8.52	7.01	5.63	6.93	7.56	7.98	3.58	0.96	5.3	5.33	2.51	5.37	2.9	4.96
CTCGAAGGGTCGTGCTCAGGTGAGTATACCAAAC	2.01	1.45	-0.37	1.52	-0.487	2.89	0.441	1.12	-0.0599	0.72	-0.253	0.525	-0.515	0.0417	0.506	1.37	-0.509	2.56	-0.561	2.31
